Among all 39,000 compounds or so, about 3,300 (8.5%) were called active. For the sample, actives were picked, then their nearest neighbours and some compounds at random.
tested on: HepG2; test: cytotoxicity call (relative viability < 0.9); conditions: 10 µM

| SMILES | cytotoxicity call |
| --- | --- |
| C[C@@H]1CN([C@H](C)CO)S(=O)(=O)c2ccc(Br)cc2O[C@H]1CN(C)C(=O)Nc1ccccc1 | inactive |
| NC(=O)N1Cc2nccn2C[C@H](Cn2cncn2)C1 | inactive |
| NS(=O)(=O)c1ccc(NC(=O)[C@H]2CCCNC2=O)cc1 | inactive |
| C[C@@H]1CN([C@@H](C)CO)C(=O)c2cccc(NC(=O)c3ccc(-c4nccs4)cc3)c2O[C@@H]1CN(C)S(=O)(=O)c1ccc(Cl)cc1 | inactive |
| C[C@H](CO)N1C[C@H](C)[C@@H](CN(C)C(=O)CCC(F)(F)F)OCc2ccccc2-c2c(n(C)c3ccccc23)C1=O | inactive |
| C[C@@H]1CN([C@H](C)CO)C(=O)c2cccc(NS(=O)(=O)c3cccs3)c2O[C@H]1CN(C)C(=O)Nc1cccc2ccccc12 | inactive |
| O=C(O)C1CCOCC1 | inactive |
| Cc1ccc(OC(=O)N(C)C[C@@H]2OCc3ccccc3-c3ccccc3C(=O)N([C@@H](C)CO)C[C@H]2C)cc1 | inactive |
| CC(C)C#Cc1ccc2c(c1)O[C@@H](CN(C)S(=O)(=O)c1cn(C)cn1)[C@H](C)CN([C@H](C)CO)S2(=O)=O | inactive |
| COc1ccc(NC(=O)Nc2ccc3c(c2)C(=O)N([C@H](C)CO)C[C@@H](C)[C@H](CN(C)S(=O)(=O)c2ccccc2)OCCCC[C@H](C)O3)cc1 | active |
| COc1ccc(CN(C)C[C@@H]2OCCCC[C@H](C)Oc3ccc(NC(=O)Nc4ccc(C(F)(F)F)cc4)cc3C(=O)N([C@@H](C)CO)C[C@H]2C)cc1 | active |
| C[C@@H]1CN([C@@H](C)CO)C(=O)c2c(c3ccccc3n2C)-c2ccccc2CO[C@H]1CN(C)S(=O)(=O)c1ccc(Cl)cc1 | active |
| C[C@H]1CN([C@@H](C)CO)C(=O)Cc2cc(NS(C)(=O)=O)ccc2O[C@H]1CN(C)C | inactive |
| C[C@@H]1CN([C@H](C)CO)C(=O)c2cc(NS(=O)(=O)c3ccccc3)ccc2O[C@@H](C)CCCCO[C@H]1CN(C)Cc1ccc(C(F)(F)F)cc1 | active |
| COCC(=O)Nc1ccc2c(c1)OC[C@H](C)N(Cc1cccc(F)c1)C[C@@H](C)[C@@H](OC)CN(C)C2=O | inactive |
| N#Cc1cn(C2CCCCC2)c(=O)[nH]c1=O | inactive |
| Cc1noc(C)c1NC(=O)Nc1cccc2c1O[C@@H](CN(C)S(=O)(=O)c1cn(C)cn1)[C@@H](C)CN([C@H](C)CO)C2=O | inactive |
| C[C@H]1CN([C@@H](C)CO)C(=O)Cc2cc(NC(=O)Nc3ccc(F)cc3)ccc2O[C@H]1CN(C)S(=O)(=O)c1ccc(Oc2ccccc2)cc1 | active |
| CC[C@@H](C)c1ccc(NC(=O)c2ccc(N(CC)CC)cc2)cc1 | inactive |
| C[C@@H]1CN([C@@H](C)CO)C(=O)c2cc(C#CCN(C)C)cnc2O[C@H]1CN(C)C(=O)c1ccc2c(c1)OCO2 | inactive |
| Cc1ccc(NC2=CC(=O)C[C@H](c3ccc(Cl)cc3)C2)cc1 | inactive |

| SMILES | cytotoxicity call |
| --- | --- |
| C[C@H](CO)N1C[C@H](C)[C@@H](CN(C)Cc2ccc(C(F)(F)F)cc2)OCCCC[C@H](C)Oc2ccc(NS(=O)(=O)c3ccc(Cl)cc3)cc2C1=O | inactive |
| C[C@@H]1CCCCO[C@@H](CN(C)Cc2ccc3c(c2)OCO3)[C@@H](C)CN([C@H](C)CO)C(=O)c2cc(NC(=O)Nc3cccc4ccccc34)ccc2O1 | inactive |
| C[C@@H]1CN([C@@H](C)CO)S(=O)(=O)c2ccc(C#CCN(C)C)cc2O[C@H]1CN(C)Cc1ccccc1F | inactive |
| C[C@@H]1CCCCO[C@H](CN(C)S(=O)(=O)c2ccc(F)cc2)[C@H](C)CN([C@@H](C)CO)C(=O)c2cc(NC(=O)CCC(F)(F)F)ccc2O1 | inactive |
| Cn1c(=O)[nH]c2ccccc21 | inactive |
| O=C(O)c1ccc(O)c(O)c1 | inactive |
| COc1ccc(NC(=O)N(C)C[C@@H]2Oc3cc(Br)ccc3S(=O)(=O)N([C@H](C)CO)C[C@H]2C)cc1 | inactive |
| COC(=O)c1c(CC[C@@H](CO)NC(=O)N2CCC[C@H]2Cn2cc(Cc3ccccc3)nn2)oc(C(C)=O)c1C(=O)OC | inactive |
| CCCN(C)C[C@@H]1OCCCC[C@@H](C)Oc2ccc(NC(=O)Nc3ccc(C(F)(F)F)cc3)cc2C(=O)N([C@H](C)CO)C[C@H]1C | inactive |
| COc1ccc(S(=O)(=O)N(C)C[C@@H]2OCCCC[C@H](C)Oc3ccc(NC(=O)Nc4ccc(C(F)(F)F)cc4)cc3C(=O)N([C@@H](C)CO)C[C@@H]2C)cc1 | active |
| C[C@H]1CCCCO[C@H](CN(C)C(=O)Nc2ccc3c(c2)OCO3)[C@@H](C)CN([C@@H](C)CO)C(=O)c2cc(NC(=O)Nc3ccc(C(F)(F)F)cc3)ccc2O1 | inactive |
| Cc1noc(C)c1S(=O)(=O)Nc1ccc2c(c1)C(=O)N([C@H](C)CO)C[C@@H](C)[C@@H](CN(C)Cc1ccc(C(=O)O)cc1)O2 | inactive |
| CO[C@@H]1CN(C)C(=O)c2cc(NS(C)(=O)=O)ccc2OC[C@@H](C)N(C(=O)c2ccc3c(c2)OCO3)C[C@@H]1C | inactive |
| O=C1CCNc2cc3ccccc3cc21 | active |
| COc1ccc(NC(=O)N(C)C[C@@H]2Oc3ncc(C#C[C@@H](C)O)cc3C(=O)N([C@@H](C)CO)C[C@@H]2C)cc1 | inactive |
| COc1ccc(CN(C)C[C@@H]2OCCCC[C@H](C)Oc3ccc(NC(=O)NC4CCCCC4)cc3C(=O)N([C@@H](C)CO)C[C@@H]2C)cc1 | active |
| COCC(=O)N1[C@@H]2c3ccc(C4=CCCC4)c(=O)n3C[C@@H]2[C@@H](CO)[C@@H]1C(=O)N1CCN(C)CC1 | inactive |
| CN1CCN(C(=O)C[C@H]2CC[C@H]3[C@H](COc4ccc(NC(=O)C5CCOCC5)cc4C(=O)N3C)O2)CC1 | inactive |
| Cn1cnc([N+](=O)[O-])c1Sc1[nH]cnc2ncnc1-2 | active |
| C[C@@H]1CCCCO[C@H](CN(C)S(=O)(=O)c2ccccc2)[C@@H](C)CN([C@@H](C)CO)C(=O)c2cc(NC(=O)Nc3cccc4ccccc34)ccc2O1 | inactive |
| COc1ccc2c3c([nH]c2c1)[C@@H](CO)N(C[C@]13CCN(CC1)C(=O)c1ccccc1F)C(=O)Nc1ccc(cc1)F | inactive |

| SMILES | cytotoxicity call |
| --- | --- |
| Cn1cnc(S(=O)(=O)N[C@@H]2CC[C@@H](CC(=O)Nc3ccccc3)O[C@H]2CO)c1 | inactive |
| C=CC(=O)Nc1cccc([C@@H](CCc2ccc(OC)c(OC)c2)OC(=O)[C@@H]2CCCCN2C(=O)C(=O)C(C)(C)CC)c1 | inactive |
| C[C@@H](O)[C@H](N)C(=O)N[C@@H](CCCCN)C(=O)N1CCC[C@H]1C(=O)N[C@@H](CCCNC(=N)N)C(=O)O | inactive |
| C[C@H](CO)N1C[C@H](C)[C@@H](CN(C)S(=O)(=O)c2cn(C)cn2)Oc2ccc(NS(=O)(=O)c3ccc(F)cc3)cc2C1=O | inactive |
| COc1ccc([Si](C)(C)[C@H]2[C@H](CC(=O)N3Cc4ccccc4C[C@H]3CO)O[C@@]3(C(=O)N(Cc4ccc(N5CCOC5=O)cc4)c4ccccc43)[C@@H]2C)cc1 | active |
| C[C@@H]1CN([C@@H](C)CO)C(=O)Cc2cc(NS(=O)(=O)c3ccccc3)ccc2O[C@H]1CN(C)Cc1ccc(-c2ccccc2)cc1 | inactive |
| CC(C)OC(=O)c1cn(Cc2c(F)cccc2F)c2sc(-c3ccc(NC(=O)C(C)C)cc3)c(CN(C)Cc3ccccc3)c2c1=O | active |
| COc1ccc(S(=O)(=O)N(C)C[C@@H]2Oc3ncc(C#Cc4ccccc4)cc3C(=O)N([C@H](C)CO)C[C@@H]2C)cc1 | inactive |
| O=c1cc(-c2ccccc2)oc2cc(O)ccc12 | inactive |
| COc1ccc(NC(=O)N(C)C[C@@H]2OCCCC[C@@H](C)Oc3ccc(NS(=O)(=O)c4ccc(C)cc4)cc3C(=O)N([C@H](C)CO)C[C@H]2C)cc1 | inactive |
| CCOC(=O)C1=C(C)NC(C)=C(C(=O)OC)C1c1cccc([N+](=O)[O-])c1 (configuration not stated) | inactive |
| CC(C)NC(=O)Nc1ccc2c(c1)CC(=O)N([C@H](C)CO)C[C@@H](C)[C@H](CN(C)Cc1ccc(-c3ccccc3)cc1)O2 | inactive |
| COCC(=O)Nc1ccc2c(c1)OC[C@H](C)N(C(=O)Cc1ccccn1)C[C@H](C)[C@@H](OC)CN(C)C2=O | inactive |
| O=C(O[C@@H]1O[C@@H]2COC(=O)c3cc(O)c(O)c(O)c3-c3c(cc(O)c(O)c3O)C(=O)O[C@H]2[C@H](OC(=O)c2cc(O)c(O)c(O)c2)[C@H]1OC(=O)c1cc(O)c(O)c(O)c1)c1cc(O)c(O)c(O)c1 | active |
| CN1CCN(C(c2ccccc2)c2ccccc2)CC1 | inactive |
| C[C@@H]1CN([C@@H](C)CO)C(=O)c2cc(NC(=O)CCC(F)(F)F)ccc2O[C@@H]1CN(C)Cc1ccc(-c2ccccc2)cc1 | inactive |
| C[C@@H]1CN([C@@H](C)CO)C(=O)c2cccc(NC(=O)c3cnccn3)c2O[C@H]1CN(C)C(=O)NC1CCCCC1 | inactive |
| C[C@H]1CN([C@@H](C)CO)C(=O)c2cc(NC(=O)Nc3ccccc3)ccc2O[C@H]1CN(C)Cc1ccc(Oc2ccccc2)cc1 | inactive |
| C[C@H](CO)N1C[C@H](C)[C@H](CN(C)C(=O)Nc2ccc3c(c2)OCO3)Oc2ccc(NC(=O)CCN3CCOCC3)cc2C1=O | inactive |
| CCS(=O)(=O)N1CCO[C@]2(COCCN(c3cncnc3)C2)C1 | inactive |

Source: the antibiotic and cytotoxicity screens of Wong et al. (2023)
